Calls of active or inactive are those of the source. Unless noted, the call rests on the fitted dose curve; in most records, active means well fitted curve in the direction sought with a large enough effect in the repeat runs; inconclusive means weak or mixed curves; inactive means no such curve, though single readings can be large; an effect the other way counts as inactive or inconclusive.

Test [1] can be described thus: qHTS assay to identify small molecule antagonists of the thyroid receptor (TR) signaling pathway - cell viability counter screen (AID 743064). Further: nearly all actives have a fitted effect of over 50% in size. Further: potency means the concentration at half of the fitted maximal effect. In a few lines:
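In-well cytotoxicity read by CellTiter-Fluor (30 min, 37 C) following 23.5 h exposure of GH3 cells bearing a TRE-luciferase sensor. Compounds were added alongside 1 nM (final) T3 to drive TR transactivation.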
(Quantitative high-throughput screening tests each substance at several concentrations.)

The subject of test [2] is thyroid hormone receptor (rat, GH3 cells). Kind of test: qHTS assay to identify small molecule agonists of the thyroid receptor (TR) signaling pathway (AID 743066; calls by dose curve).
For test [3], the target named is Estrogen receptor (Homo sapiens) (UniProt P03372). Kind of test: qHTS assay to identify small molecule antagonists of the estrogen receptor alpha (ER-alpha) signaling pathway (AID 743069; active means well fitted curve in the direction sought with a large enough effect in the signal ratio in the repeat runs, not every such curve was filed as active; inconclusive means weak or mixed curves, or effect the other way; inactive means no such curve, though single readings can be large or run the other way; the % refers to the signal ratio; further: potency means the concentration at half of the fitted maximal effect). The method in brief: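 A 17beta-estradiol challenge was applied right after compound transfer to ER-alpha-UAS-bla HEK293 cells previously kept in charcoal-stripped serum. Plates stood 18 hr at 37C and 5% CO2; fluorescence was read following 2 hr FRET substrate loading at room temperature.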

Test [4] is described as follows: qHTS assay to identify small molecule antagonists of the estrogen receptor alpha (ER-alpha) signaling pathway - cell viability counter screen (AID 743074; calls by dose curve;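 further: HEK293 cells carrying ER-alpha-UAS-bla reporter stimulated with 17beta-estradiol; nearly all actives have a fitted effect of over 45% in size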).
Test [5] concerns the target Estrogen receptor (Homo sapiens) (UniProt P03372). Kind of test: qHTS assay to identify small molecule agonists of the estrogen receptor alpha (ER-alpha) signaling pathway (AID 743075; calls by dose curve;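 further: HEK293 GripTite cells with ER-alpha and UAS-driven beta-lactamase reporter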).
Test [6] has the same target. Kind of test: qHTS assay to identify small molecule agonists of the estrogen receptor alpha (ER-alpha) signaling pathway using the BG1 cell line (AID 743079). Further: nearly all actives have a fitted effect of over 20% in size. Further: potency means the concentration at half of the fitted maximal effect.
Test [7] in a line: qHTS assay to identify small molecule antagonists of the estrogen receptor alpha (ER-alpha) signaling pathway using the BG1 cell line (AID 743080; calls by dose curve;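 further: BG1 cells stimulated with 17beta-estradiol alongside compound; nearly all actives have a fitted effect of over 25% in size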; further: potency means the concentration at half of the fitted maximal effect). In a few lines:
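After 5 days in phenol-red-free 10% charcoal-stripped FBS medium, BG1-Luc-4E2 cells were seeded, left 24 h at 37 C, co-treated with compounds and 17beta-estradiol for 21.5 h, then assayed for viability and luciferase.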

The nature of test [8]: qHTS assay to identify small molecule antagonists of the estrogen receptor alpha (ER-alpha) signaling pathway using the BG1 cell line - cell viability counter screen (AID 743081).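 Further: compound given together with 17beta-estradiol as the ER stimulus; series mostly up to about 70 µM; nearly all actives have a fitted effect of over 45% in size.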
The target of test [9] is Aromatase (Homo sapiens) (UniProt P11511). The experiment in a line: qHTS assay to identify aromatase inhibitors (AID 743083). Further: nearly all actives have a fitted effect of over 55% in size. Further: potency means the concentration at half of the fitted maximal effect.
The nature of test [10]: qHTS assay to identify aromatase inhibitors - cell viability counter screen (AID 743084).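 Further: cells stimulated with testosterone during compound exposure; nearly all actives have a fitted effect of over 55% in size.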
The target in test [11] is Aryl hydrocarbon receptor (Homo sapiens) (UniProt P35869). Kind of test: qHTS assay to identify small molecule that activate the aryl hydrocarbon receptor (AhR) signaling pathway (AID 743085). Further: nearly all actives have a fitted effect of over 15% in size. Further: potency means the concentration at half of the fitted maximal effect.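 On activation: HG2L7.5c1 human HepG2 liver cells with stably integrated DRE-driven firefly reporter; series mostly up to about 70 µM.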 In a few lines:
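Luminescence (ONE-Glo) from a dioxin-responsive-element luciferase reporter in HG2L7.5c1 HepG2 cells after 24 hr compound exposure at 37C; viability measured by CellTiter-Fluor fluorescence beforehand.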

The nature of test [12]: qHTS assay to identify small molecule that activate the aryl hydrocarbon receptor (AhR) signaling pathway - cell viability counter screen (AID 743086).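 Further: HepG2 liver cells carrying the AhR DRE luciferase reporter; series mostly up to about 70 µM; nearly all actives have a fitted effect of over 45% in size.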 The method in brief:
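HepG2-AhR-luc (HG2L7.5c1) cells, 4000/well, were preincubated 5 h at 37C, exposed to compound in qHTS format for 24 hr at 37C, then given CellTiter-Fluor for 30 min; viability was read as fluorescence in the reporter wells.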

The target in test [13] is Peroxisome proliferator-activated receptor gamma (Homo sapiens) (UniProt P37231). The experiment in a line: qHTS assay to identify small molecule agonists of the peroxisome proliferator-activated receptor gamma (PPARg) signaling pathway (AID 743094; active means well fitted activation curve with a large enough effect in the signal ratio in the repeat runs, not every such curve was filed as active; inconclusive means weak or mixed curves, or effect the other way; inactive means no such curve, though single readings can be large or run the other way; the % refers to the signal ratio). In a few lines:
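Reporter activation was scored by fluorescence of cleaved LiveBLAzer B/G substrate (1 h, room temperature) in PPARg-bla HEK293H cells previously treated 17 h at 37C with DMSO-dissolved compounds.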

The target is the same in test [14]. Kind of test: qHTS assay to identify small molecule antagonists of the peroxisome proliferator-activated receptor gamma (PPARg) signaling pathway (AID 743191; calls by dose curve; further: series mostly up to about 63 µM; nearly all actives have a fitted effect of over 30% in size). In a few lines: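 GeneBLAzer PPARg UAS-bla HEK293H cells carrying a UAS-driven beta-lactamase reporter were plated at 3000 cells/well, preincubated 5 h at 37C, then given compound for 17 h at 37C; LiveBLAzer B/G FRET substrate was read after 1 h at room temperature.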

A short description of test [15]: qHTS assay to identify small molecule antagonists of the peroxisome proliferator-activated receptor gamma (PPARg) signaling pathway - cell viability counter screen (AID 743194). Further: nearly all actives have a fitted effect of over 55% in size. In a few lines: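 PPARg-UAS-bla HEK293H cells were plated, rested 5 h at 37 C, then treated with compounds plus rosiglitazone (50 nM final) for 17 h at 37 C; viability was then read by CellTiter-Glo luminescence after 30 min at room temperature.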

A short description of test [16]: qHTS assay for small molecule agonists of the antioxidant response element (ARE) signaling pathway - cell viability counter screen (AID 743203; calls by dose curve; further: nearly all actives have a fitted effect of over 55% in size). In a few lines: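 Viability counter screen: stably transfected ARE-bla HepG2 line, 16 hrs compound exposure at 37C/5% CO2, ATP-based CellTiter-Glo luminescence measured in the reporter wells.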
Test [17] in a line: qHTS assay for small molecule activators of the heat shock response signaling pathway - cell viability counter screen (AID 743209). Further: nearly all actives have a fitted effect of over 50% in size. In a few lines: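 Viability of HSE-bla HeLa cells is measured with CellTiter-Glo in the wells already used for the reporter read. Compound exposure lasts 5 h at 37 C, and luminescence is read after 30 min at room temperature.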
Test [18] can be described thus: qHTS assay for small molecule activators of the heat shock response signaling pathway (AID 743210; active means well fitted activation curve with a large enough effect in the signal ratio in the repeat runs, with a control signal flat, not every such curve was filed as active; inconclusive means weak or mixed curves; the % refers to the signal ratio; further: series mostly up to about 63 µM). The method in brief: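 Heat shock element–beta-lactamase HeLa reporter cells; qHTS with compounds for 5 h at 37 C; detection by FRET substrate fluorescence after 2.5 h at RT.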
Test [19] is described as follows: qHTS assay to identify small molecule antagonists of the thyroid receptor (TR) signaling pathway (AID 743065). Further: nearly all actives have a fitted effect of over 55% in size. Further: potency means the concentration at half of the fitted maximal effect. The method in brief: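 GH3.TRE-Luc rat pituitary cells carrying two TR response elements driving luciferase were plated for 4 h, given compound plus 1 nM T3 (final), and incubated 23.5 h at 37 C. ONE-Glo luminescence measured reporter inhibition; CellTiter-Fluor fluorescence tracked cytotoxicity.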

The nature of test [20]: qHTS assay for small molecule agonists of the antioxidant response element (ARE) signaling pathway (AID 743202; active means well fitted activation curve with a large enough effect in the signal ratio in the repeat runs, not every such curve was filed as active; inconclusive means weak or mixed curves, or effect the other way; inactive means no such curve, though single readings can be large or run the other way; the % refers to the signal ratio). In a few lines:
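Following a 16 h, 37 C exposure of reporter HepG2 cells (ARE-driven beta-lactamase, 2,000 cells/well) to compounds, FRET substrate was applied for 2 h at room temperature and fluorescence intensity recorded.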

Estrogen receptor (Homo sapiens), sequence (P03372 whole entry, looked up): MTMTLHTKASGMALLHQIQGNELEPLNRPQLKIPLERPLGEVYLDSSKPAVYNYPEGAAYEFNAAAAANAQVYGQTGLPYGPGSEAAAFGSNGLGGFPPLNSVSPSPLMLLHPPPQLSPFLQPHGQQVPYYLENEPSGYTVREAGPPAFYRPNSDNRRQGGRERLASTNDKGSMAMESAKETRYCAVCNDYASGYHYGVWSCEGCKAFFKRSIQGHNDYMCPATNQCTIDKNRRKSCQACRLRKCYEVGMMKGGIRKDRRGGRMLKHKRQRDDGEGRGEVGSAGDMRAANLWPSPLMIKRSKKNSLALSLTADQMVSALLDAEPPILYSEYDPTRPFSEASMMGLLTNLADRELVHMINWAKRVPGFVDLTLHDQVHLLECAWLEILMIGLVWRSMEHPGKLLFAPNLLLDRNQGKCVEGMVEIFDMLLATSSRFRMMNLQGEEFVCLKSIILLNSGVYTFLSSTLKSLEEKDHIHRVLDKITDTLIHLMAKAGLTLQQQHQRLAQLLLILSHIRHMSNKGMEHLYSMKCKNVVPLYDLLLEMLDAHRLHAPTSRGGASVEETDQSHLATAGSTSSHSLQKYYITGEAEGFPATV
Aromatase (Homo sapiens), sequence (P11511 whole entry, looked up): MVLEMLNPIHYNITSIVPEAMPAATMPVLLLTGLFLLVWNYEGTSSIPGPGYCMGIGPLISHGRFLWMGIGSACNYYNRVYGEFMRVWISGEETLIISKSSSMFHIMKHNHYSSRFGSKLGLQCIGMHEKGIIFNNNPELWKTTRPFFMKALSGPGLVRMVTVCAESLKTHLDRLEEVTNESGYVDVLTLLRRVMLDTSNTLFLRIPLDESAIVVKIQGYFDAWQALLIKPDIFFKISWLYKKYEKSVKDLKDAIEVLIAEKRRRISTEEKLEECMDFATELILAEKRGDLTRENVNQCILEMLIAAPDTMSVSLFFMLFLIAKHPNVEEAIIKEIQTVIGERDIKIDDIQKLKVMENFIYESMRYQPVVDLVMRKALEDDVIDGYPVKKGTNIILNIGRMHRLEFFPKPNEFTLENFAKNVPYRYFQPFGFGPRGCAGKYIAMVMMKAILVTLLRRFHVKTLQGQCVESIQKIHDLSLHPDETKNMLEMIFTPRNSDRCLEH
Aryl hydrocarbon receptor (Homo sapiens), sequence (P35869 whole entry, looked up): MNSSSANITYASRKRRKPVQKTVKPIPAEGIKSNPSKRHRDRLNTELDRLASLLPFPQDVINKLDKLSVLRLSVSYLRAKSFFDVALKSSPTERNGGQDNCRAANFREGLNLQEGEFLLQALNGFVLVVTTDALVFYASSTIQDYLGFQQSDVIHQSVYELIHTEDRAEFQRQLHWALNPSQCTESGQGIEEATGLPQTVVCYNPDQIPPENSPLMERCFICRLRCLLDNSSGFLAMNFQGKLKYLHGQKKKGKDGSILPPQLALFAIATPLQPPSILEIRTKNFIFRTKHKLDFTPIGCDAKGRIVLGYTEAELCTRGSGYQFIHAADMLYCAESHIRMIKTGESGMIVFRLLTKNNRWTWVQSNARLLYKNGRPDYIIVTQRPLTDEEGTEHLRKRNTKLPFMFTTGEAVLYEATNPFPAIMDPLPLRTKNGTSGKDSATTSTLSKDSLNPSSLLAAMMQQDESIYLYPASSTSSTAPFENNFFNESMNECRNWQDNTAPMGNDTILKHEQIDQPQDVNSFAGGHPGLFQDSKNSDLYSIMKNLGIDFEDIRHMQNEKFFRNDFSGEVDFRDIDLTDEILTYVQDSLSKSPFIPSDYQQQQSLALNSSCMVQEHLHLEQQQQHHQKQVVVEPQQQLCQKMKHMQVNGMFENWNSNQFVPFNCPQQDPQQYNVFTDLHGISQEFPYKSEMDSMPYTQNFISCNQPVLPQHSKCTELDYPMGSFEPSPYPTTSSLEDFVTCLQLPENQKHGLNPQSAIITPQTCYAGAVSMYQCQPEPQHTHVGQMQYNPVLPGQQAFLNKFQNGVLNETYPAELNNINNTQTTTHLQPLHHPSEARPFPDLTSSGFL
Peroxisome proliferator-activated receptor gamma (Homo sapiens), sequence (P37231 whole entry, looked up): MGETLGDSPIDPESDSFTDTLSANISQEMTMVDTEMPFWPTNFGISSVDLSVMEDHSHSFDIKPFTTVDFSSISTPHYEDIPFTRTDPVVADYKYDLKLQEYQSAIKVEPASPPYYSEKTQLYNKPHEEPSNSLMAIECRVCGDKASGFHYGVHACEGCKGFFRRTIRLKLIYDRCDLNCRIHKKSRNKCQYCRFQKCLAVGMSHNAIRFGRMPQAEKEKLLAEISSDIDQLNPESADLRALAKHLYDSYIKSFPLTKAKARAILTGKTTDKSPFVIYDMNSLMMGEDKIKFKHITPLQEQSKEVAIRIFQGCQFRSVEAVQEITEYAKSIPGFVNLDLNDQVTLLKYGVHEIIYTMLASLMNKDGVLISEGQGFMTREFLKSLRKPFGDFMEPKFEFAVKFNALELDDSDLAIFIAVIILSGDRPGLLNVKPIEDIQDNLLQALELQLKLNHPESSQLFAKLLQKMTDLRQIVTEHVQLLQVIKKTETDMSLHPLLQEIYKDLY

As to `NCCCN(CCO)CCO`, the Potency result in test [1], in test [2], in test [3], in [5], in test [6] and in test [7] was “inactive” throughout. Besides, the Potency result in test [8], in test [9], in [10], in test [11], in test [12] and in test [13] was “inactive” throughout. Besides, the Potency result in [14], in test [15], in test [16] and in [17] was “inactive” each time. Besides, the molecule was called inactive in test [4] and in test [18].
`CN(C)CC/C=C1\c2ccccc2COc2ccccc21`: the Potency in test [1] is 13.3 µM (active); in test [19], 23.7 µM (active). In addition, the result in [4] and in [18] was inactive. The Potency entry in test [8], in [9], in test [10], in test [11], in [12] and in [15] was “inactive” throughout. Moreover, the Potency result in test [20], in test [16] and in test [17] was “inactive” in each case.
For the molecule `CCOc1nc2cccc(C(=O)O)c2n1Cc1ccc(-c2ccccc2-c2nn[nH]n2)cc1`, the Potency was 29.8 µM (active) in test [1]; 29.8 µM (active) in test [19]; 0.425 µM [inconclusive] (active) in [3]; 0.0376 µM (active) in test [6]; 2.66 µM (active) in test [7]. Further, the molecule was classed as inactive in [4] and in test [18]. Also, the Potency result in test [5], in test [8], in test [9], in test [10], in test [11] and in [12] was “inactive” throughout. Also, the Potency entry in [13] and in test [16] was “inactive” throughout.
For `O=C(O)c1cccc(N(Cc2cccnc2)c2ccc(OC(F)F)c(OC(F)F)c2)c1`, the Potency entry in test [1], in test [19], in test [2], in test [8], in test [10] and in [11] was “inactive” in each case. In addition, the Potency result in test [12], in test [15], in test [16] and in test [17] was “inactive” in each case. In addition, the molecule was called inactive in test [4] and in test [18].
Regarding `CC[C@]12CCCN3CCc4c(n(c5ccccc45)C(=O)C1)[C@@H]32`, the Potency was 8.04 µM (active) in [1], 7.17 µM (active) in test [19] and 11.4 µM (active) in test [9]. In addition, the Potency result in [2], in [8], in test [10], in test [13], in [15] and in [20] was “inactive” in each case. The Potency result in test [16] and in test [17] was “inactive” in each case. Moreover, the result in test [4] and in [18] was inactive.
In the case of `CCCCOC(=O)c1ccccc1C(=O)OCC(CC)CCCC` (stereo not drawn), the Potency entry in test [1], in test [19], in [2], in test [5], in [6] and in test [7] was “inactive” in each case. Further, the Potency result in [8], in test [9], in test [11], in test [12], in [13] and in [14] was “inactive” each time. Also, the Potency entry in [15], in [20] and in test [16] was “inactive” in each case. In test [18], the molecule was classed as inactive.
Consider `O=C(O)[C@@H]1[C@H]2C[C@H]3c4[nH]c5ccccc5c4CCN3C[C@@H]2CC[C@@H]1O`, for which the Potency result in test [1], in test [2], in test [3], in test [5], in [6] and in test [8] was “inactive” throughout. Besides, the Potency result in test [9], in [10], in test [12], in test [13], in test [15] and in test [20] was “inactive” in each case. Moreover, the Potency entry in test [16] and in [17] was “inactive” each time. Also, the result in test [4] was inactive. In addition, the Potency in test [11] was 7.17 µM (active).
On to `CCCCCCCCCCCCCCCCCBr`, for which the Potency entry in test [1], in [2], in [8], in test [9], in [10] and in test [11] was “inactive” throughout. The Potency entry in [12], in test [13], in [14], in test [15], in [20] and in test [16] was “inactive” each time. For the same molecule, in test [17], the Potency entry was “inactive”. In addition, the result in test [4] was inactive.
With `CCCCCCCCN(C)C`, the Potency result in test [1], in test [2], in test [3], in [5], in [6] and in test [7] was “inactive” throughout. Besides, the Potency entry in test [8], in test [9], in test [10], in test [12], in test [13] and in [14] was “inactive” throughout. Also, the Potency result in test [20], in test [16] and in [17] was “inactive” each time. Also, the molecule was classed as inactive in test [4].
